Measured values reported in PubChem BioAssay (NCI).
The panel holds about 83,000 compounds, 20% with a hit somewhere; the sample as a whole holds those more often.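 Note: values are percent growth. 100 is the growth of untreated cells, values between 100 and 0 indicate rising inhibition; between -100 and 0 indicates cell death.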 A number with no mark means an inactive call. Active and inactive are the calls of the source. Rule for the calls: active = growth percent below 10; inactive = the rest.

Experiments:
Assay in all cases: NCI-60 one-dose screen, 48 h (100 = growth as untreated, 0 = no growth, -100 = all killed)
Details in all cases: 10 µM unless noted
[1] = tested on: SR leukemia
[2] = tested on: RPMI-8226 leukemia
[3] = tested on: OVCAR-8 ovarian
[4] = tested on: OVCAR-5 ovarian
[5] = tested on: OVCAR-4 ovarian
[6] = tested on: SK-OV-3 ovarian
[7] = tested on: IGROV1 ovarian
[8] = tested on: OVCAR-3 ovarian
[9] = tested on: HS 578T breast
[10] = tested on: NCI/ADR-RES ovarian

Compound	growth [1]	growth [2]	growth [3]	growth [4]	growth [5]	growth [6]	growth [7]	growth [8]	growth [9]	growth [10]
Cc1ccc(C2=Nc3c(N)ncnc3NC(c3cccc(Nc4ccnc5cc(C(F)(F)F)ccc45)c3)C2)cc1 (stereo not given)	-19.3% (active)	-26.6% (active)	48.5%	75.2%	45.6%	46.7%	44.7%	39.2%	43.3%	17.4%
CCCCn1c(=O)[nH]c(N)c([C@@H]2c3c([nH]c(=O)n(CCCC)c3=O)Oc3ccc4ccccc4c32)c1=O	9.35% (active)	77.8%	7.15% (active)	92.3%	86.2%	85%	1.79% (active)	-92.1% (active)	103%	9.83% (active)
CCCCNC(=O)Oc1ccc(/C(=C(/C)Cc2ccc(OC)cc2)c2ccc(OCCN3CCCC3)cc2)cc1	-54.1% (active)	1.62% (active)	69.6%	86%	68.9%	89.1%	85.5%	56.1%	50.4%	81.5%
CC(=O)N1N=C(c2ccc(Nc3nc(Nc4ccccc4)nc(Nc4ccccc4)n3)cc2)CC1c1ccccc1 (stereo not given)	62.3%	59.9%	82.9%	91.9%	96.5%	95.5%	54.1%	88.6%	89.3%	84.6%
CC(C)(Sc1cc(C(C)(C)C)c(O)c(C(C)(C)C)c1)Sc1cc(C(C)(C)C)c(OC(=O)CCCC(=O)O)c(C(C)(C)C)c1	28.1%	37.2%	56.7%	100%	67.9%	91.6%	57.4%	44.2%	80.1%	78.7%
O=C(Nc1ccccc1O)c1ccc(CNC(=O)c2sccc2Nc2ccnc(C(F)(F)F)c2)cc1	36.2%	24.3%	35.8%	45.6%	48.3%	57.2%	41%	41.3%	14.6%	24.1%
CN1CCc2nc3sc(C(N)=O)c(N)c3c(-c3cccs3)c2C1	22.8%	75.7%	22.2%	15.1%	64.5%	57.4%	26.2%	-32.5% (active)	32.4%	40.6%
O=C(CSc1nnc(-c2cnccn2)n1-c1ccccc1)c1ccc(Cl)cc1	90.8%	92%	100%	96.9%	105%	108%	106%	98.3%	104%	104%
Nc1nc2ccc(-c3nc4ccc5[nH]ncc5c4c4c3CCCC4)cc2s1	95.9%	115%	100%	105%	107%	94.4%	102%	110%	99.7%	103%
Cc1cccc(CNc2c3ccccc3nc3ccccc23)c1	-2.88% (active)	-20.4% (active)	20.3%	35.8%	27.9%	45.3%	19.5%	30.8%	30.3%	25.7%
COc1cc(OCc2cccc(Br)c2C)cc(OC)c1C=O	82.6%	52.8%	89.9%	55.5%	67.7%	94.8%	61.8%	87.1%	89.1%	89.7%
COc1ccc(Nc2ncc(Br)c(NCCCNC(=O)C3CCCC3)n2)cc1	47%	49.3%	36.7%	54.6%	56.7%	30.6%	14.1%	46.6%	29.2%	51.5%
CC/C(=C(/c1ccc(Cl)cc1)c1ccc(OCCN(C)C)cc1)c1ccc(Cl)cc1	-6.88% (active)	32.8%	75.1%	83.9%	78%	90%	72.5%	65%	75.1%	74.8%
CCOC(=O)n1cc(-c2nonc2-c2cn(C(=O)OCC)c3ccc(Br)cc23)c2ccccc21	78.4%	88.9%	85.6%	64.4%	79.1%	79.8%	52.6%	79.1%	87%	86.5%
COc1ccc(/C=C/C(=O)c2cccc(OCCCCOc3cccc(C(=O)/C=C/c4ccc(OC)c(OC)c4)c3)c2)cc1OC	69.4%	35.6%	68.3%	102%	32.9%	89.6%	75.2%	80.9%	78.4%	78.1%
Cn1cc(C(=O)c2nc(-c3c[nH]c4ccccc34)no2)c2cc(F)ccc21	11.2%	37.5%	49.3%	68.3%	69.8%	43.3%	32.5%	0.717% (active)	44.8%	36.5%
Cc1ccc(Nn2c(SCC(=O)Nc3nc(-c4ccccc4)cs3)nc(C)c2C)cc1	72.6%	55.8%	55.5%	81.8%	32%	64.1%	86%	78.5%	106%	34.4%
CC(C)c1ccc(-n2c(=S)[nH]c3sc4cc(O)ccc4c3c2=O)cc1	102%	100%	102%	100%	111%	112%	91.4%	104%	92.4%	103%
OB1OCc2cc(/C=C/c3cccc(C(F)(F)F)c3)ccc21	-1.55% (active)	15.7%	10.8%	37.6%	-12.9% (active)	15.9%	16.8%	-27.3% (active)	23.3%	15.2%
O=C1NC(=C(Cl)Cl)/C(=N\S(=O)(=O)NCc2ccccc2)N1	65.3%	75.6%	94.6%	98.4%	108%	97.1%	102%	105%	122%	109%
O=c1c2cnn(-c3ccccc3)c2n2c(CN3CCOCC3)nnc2n1-c1ccccc1	104%	102%	100%	114%	104%	88.2%	109%	105%	107%	98.8%
COc1ccc(-c2ccc(=O)oc2-c2cc(OC)c(OC)c(OC)c2)cc1O	0.907% (active)	9.69% (active)	14.2%	22.8%	39.8%	25.9%	3.86% (active)	-72.7% (active)	-2.33% (active)	12.9%
Fc1cc2c(cc1Cl)N(c1ncnc3ccc(-c4ccc5n[nH]nc5c4)cc13)CC2	66.8%	92%	85.6%	76.5%	81.3%	95.6%	32.2%	69%	58.2%	87.3%
CCOC(=O)c1cc2c(n1Cc1cc(OC)c(OC)c(OC)c1)-c1nc(N)sc1CCC2	5.15% (active)	75.9%	55.4%	98.3%	65%	29.3%	50.8%	21.1%	55.7%	20.8%
O=C(O)CCN1C(=O)/C(=C/C(Cl)=C/c2ccccc2)SC1=S	6.86% (active)	-8.3% (active)	22.8%	57.8%	28.7%	94%	22.6%	2.92% (active)	33.8%	11.3%
Cc1nc2sc(C(=O)Nc3cccc4ccccc34)c(N)c2cc1C(O)c1ccccc1 (stereo not given)	-1.98% (active)	0.145% (active)	5.13% (active)	37.4%	60%	8.83% (active)	14.4%	-5.29% (active)	8.1% (active)	2.93% (active)
